Only some compounds are listed: those with a hit (about 3.5% of all), similar ones and a draw of the others.
FBA Mtb inh: inhibits M. tuberculosis FBA enzyme | inhibition, % at 1 µM | actives 2.3% (n = 360,000) | purified M. tuberculosis FBA, fluorescence read-out;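 note: 0% = vehicle and 100% = reference inhibitor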
Target sequence (P9WQA3 whole entry, looked up): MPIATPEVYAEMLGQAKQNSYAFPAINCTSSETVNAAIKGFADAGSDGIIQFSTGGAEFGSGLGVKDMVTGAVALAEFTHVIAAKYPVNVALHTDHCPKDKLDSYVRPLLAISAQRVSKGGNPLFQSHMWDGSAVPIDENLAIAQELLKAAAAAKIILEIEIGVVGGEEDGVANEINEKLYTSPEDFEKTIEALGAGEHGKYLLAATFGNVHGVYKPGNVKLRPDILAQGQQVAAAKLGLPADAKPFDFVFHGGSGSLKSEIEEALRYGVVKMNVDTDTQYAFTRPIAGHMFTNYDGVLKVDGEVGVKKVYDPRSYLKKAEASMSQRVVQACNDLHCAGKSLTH
FadD28 FP inh: blocks FadD28 binding to the bisubstrate probe | fluorescence polarization | inhibition, % at 12.5 µM | actives 0.22% (n = 360,000); in the data active = inhibition above about 8.5%, passing the limit was not always enough; inconclusive = no clear call, values can overlap the other calls
GDH-TPI counter-1: GDH-TPI coupled enzyme inhibition counter-screen; AID 588335; inhibition, % at 4.8 µM; actives 1.2% (n = 360,000); GDH-TPI coupled enzyme counterscreen, NADH absorbance; in the data active = inhibition above about 30%;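 note: 0% = DMSO wells and 100% = wells lacking the enzyme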
Mtb UGM inh: Mtb UDP-galactopyranose mutase inhibition; purified UGM, fluorescence polarization probe displacement; actives 0.06% (n = 320,000); P9WIQ1; inhibition, % at 10 µM; in the data active = inhibition above about 10%, passing the limit was not always enough; inconclusive = no clear call, values can overlap the other calls
Mtb hypoxia rep: inhibitors of hypoxia-regulated fluorescent reporter in Mycobacterium tuberculosis. M. tuberculosis hypoxia-regulated fluorescent reporter, fluorescence. fluorescence inhibition, % (concentration not given with the values). actives 0.1% (n = 300,000); in the data active = fluorescence inhibition mostly above about 23%, no sharp cut-off; inactive = mostly below about 17%
Rv3671c inh: inhibits the M. tuberculosis serine protease Rv3671c; P9WHR9; inhibition, % at 5.96 µM; actives 0.048% (n = 320,000); AID 2606; in the data active = inhibition above about 38%;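 note: extracellular domain of Rv3671c used as enzyme; 0% = enzyme with DMSO and 100% = no enzyme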
Target sequence (P9WHR9 whole entry, looked up, the tested form may be a part): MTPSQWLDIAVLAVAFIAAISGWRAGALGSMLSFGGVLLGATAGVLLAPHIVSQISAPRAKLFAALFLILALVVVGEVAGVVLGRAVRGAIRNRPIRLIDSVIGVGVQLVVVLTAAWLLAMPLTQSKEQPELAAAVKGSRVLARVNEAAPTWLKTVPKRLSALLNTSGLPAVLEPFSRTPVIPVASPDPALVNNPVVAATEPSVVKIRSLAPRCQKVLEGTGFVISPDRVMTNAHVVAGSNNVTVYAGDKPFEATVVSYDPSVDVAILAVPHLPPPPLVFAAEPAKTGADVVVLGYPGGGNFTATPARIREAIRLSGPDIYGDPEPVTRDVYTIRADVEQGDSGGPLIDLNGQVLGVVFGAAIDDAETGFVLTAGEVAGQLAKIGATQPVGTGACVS
Mtb FBA confirm: Mtb FBA inhibition, confirmed; shares compounds with FBA Mtb inh; purified M. tuberculosis FBA, fluorescence read-out; inhibition, % at 1 µM; AID 651616; actives 78% (n = 5,600);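 note: 0% = vehicle wells and 100% = reference inhibitor wells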
GDH-TPI counter-2: GDH-TPI inhibition counter-screen for FBA inhibitors | GDH-TPI coupled enzyme counterscreen, fluorescence | actives 81% (n = 5,600) | shares compounds with FBA Mtb inh | inhibition, % at 1 µM; in the data active = inhibition above about 10%
Active calls of the source: *; ? = inconclusive; . = no result shown; + = active, no number. Cut-off read from the data, not from the text of the source, unless noted: active = inhibition above about 27%; inactive = the rest.

SMILES | FBA Mtb inh | FadD28 FP inh | GDH-TPI counter-1 | Mtb UGM inh | Mtb hypoxia rep | Rv3671c inh | Mtb FBA confirm | GDH-TPI counter-2
CCOC1OC(C(=O)N2CCN(C)CC2)=CC(C2CCCCC2)C1CCCO (centres undefined) | . | . | . | . | -3.5 | . | . | .
NC(=NOCC(=O)Nc1ccccc1)c1nonc1N | . | . | . | . | 9.0 | . | . | .
CSc1ccc(/C=C/C(=O)OCC(=O)NC2CCCCCC2)cc1 | 29.7* | 0.2 | 28.9 | . | . | . | + | 196.0*
COc1ccc(-c2nc3c(c(=O)[nH]c(=O)n3Cc3ccccc3)n2CCO)cc1 | 38.9* | 0.0 | -3.1 | -2.3 | 6.8 | 7.5 | 170.2* | 142.9*
O=C(C[n+]1ccccc1)NN=Cc1ccc(O)cc1 | . | . | . | . | 12.5 | . | . | .
COc1cccc(CN2C(=O)C3Cc4c([nH]c5ccccc45)C(C)(C)N3C2=O)c1 (centres undefined) | . | . | . | . | 4.6 | . | . | .
Nc1nc(N2CCOCC2)nc2ccccc12 | 75.1* | -0.4 | 22.8 | -2.8 | 16.4 | 12.3 | -5.1 | -6.6
Cc1noc(C)c1NC(=O)Nc1cccc2c1OC(CN(C)C(=O)Nc1ccc(C(F)(F)F)cc1)C(C)CN(C(C)CO)C2=O (centres undefined) | . | . | . | . | -4.0 | . | . | .
Cc1ccc(NCc2ccc(Cl)nc2)c(NCc2ccc(Cl)nc2)c1 | 27.8* | -2.9 | 3.5 | 3.8 | -3.7 | -3.3 | -5.4 | -6.5
CNC(=C[N+](=O)[O-])NCCSCc1csc(CN(C)C)n1 | . | . | . | . | 4.4 | . | . | .
CCOc1ccc2nc(NCCCNS(=O)(=O)c3ccc(F)cc3)c(C#N)cc2c1 | 39.9* | -2.4 | 7.8 | 0.6 | -8.6 | -3.1 | 0.0 | -3.1
Cc1cc(C)n2nc(C(=O)NCCc3ccccc3)nc2n1 | 11.6 | 1.5 | 6.5 | 1.6 | . | -8.7 | . | .
CCC(C(=O)Nc1ccc2c(c1)OCCO2)n1nnc2ccccc2c1=O (centres undefined) | -2.0 | -4.9 | -1.3 | -2.0 | 1.0 | -6.0 | . | .
COc1ccc(-c2c3c(cc4ncn(Cc5ccccc5)c24)COC3=O)cc1 | 62.5* | -3.1 | 4.4 | 5.0 | 5.1 | -3.7 | 141.2* | 138.1*
O=C(Nc1ccc(-c2nc3c(ccc4ccccc43)o2)cc1)c1ccco1 | 54.5* | -2.7 | 48.2* | 0.4 | 2.9 | -22.1 | 106.6* | 102.8*
COc1ccccc1CNC(=O)CC(C)=NNC(=O)Cc1ccc(Cl)cc1 | . | . | . | . | -13.6 | . | . | .
COCCNC(=O)CCc1c(C)nc2c(c(C)nn2-c2ccc(C)cc2)c1C | 54.6* | -0.9 | 3.5 | 1.9 | 13.7 | -9.7 | 63.0* | 48.8*
CN(Cc1ccccn1)C(=O)CC1C(=O)NCCN1Cc1cccc(Oc2ccccc2)c1 (centres undefined) | 31.8* | -2.1 | 5.9 | -4.7 | 13.3 | 8.3 | 164.8* | 122.3*
O=C(NC1CCC(O)CC1)c1cc(-c2ccco2)nc2ccccc12 (centres undefined) | 62.5* | 0.0 | 3.2 | -1.5 | -5.6 | 3.1 | 53.3* | 37.8*
CCC(C)C(NC(=O)C(=Cc1ccccc1)NC(=O)c1ccc(OC)cc1)C(=O)O (centres undefined) | . | . | . | . | 5.1 | . | . | .
CCCn1c(=N)c(C#N)cc2c(=O)n3ccccc3nc21 | 33.5* | 0.2 | -0.3 | -0.3 | . | 7.3 | 74.7* | 68.4*
COC(=O)c1cc(COc2ccc3ccc(=O)oc3c2)c(C)o1 | 36.0* | -2.8 | 18.6 | -4.2 | 1.4 | -5.6 | 7.8 | 1.1
COC(=O)c1c(C)n(-c2ccc(OC)cc2)c2ccc(O)cc12 | 2.2 | -1.7 | 9.7 | -1.2 | . | -6.8 | . | .
N#Cc1nc(Cc2ccccc2)oc1N1CCC(C(N)=O)CC1 | -2.0 | -0.2 | 2.3 | -5.9 | 8.6 | 5.1 | . | .
O=C(Cc1cccs1)N1CCN(c2ccccn2)CC1 | 29.0* | 0.9 | -1.6 | 2.0 | -0.2 | -1.9 | 53.6* | 43.4*
SMILES | FBA Mtb inh | FadD28 FP inh | GDH-TPI counter-1 | Mtb UGM inh | Mtb hypoxia rep | Rv3671c inh | Mtb FBA confirm | GDH-TPI counter-2
COc1ccc(-c2oc3ccc(N4CCOCC4)cc3c2C#Cc2ccc(N)cc2)cc1 | 43.6* | 1.0 | 10.0 | -0.5 | 0.9 | 4.5 | 48.9* | 47.6*
COc1cc(C(=O)Nc2ccc3c(c2)CCN3C(C)=O)cc(OC)c1OC | -0.1 | -4.4 | 6.8 | 0.3 | -7.7 | -4.3 | . | .
COc1cc2cc(CN(CCCO)S(=O)(=O)c3ccccc3)c(=O)[nH]c2cc1OC | 54.5* | -3.8 | 36.6* | -0.2 | -0.7 | -12.3 | 1.7 | -2.2
CCCCCCc1cc2cc(C(=O)OCC)c(=O)oc2cc1O | 43.7* | -2.2 | 9.0 | -0.5 | -7.0 | 11.2 | 136.1* | 97.0*
O=C1CC2c3c(cccc3CN1Cc1ccc(Cl)cc1)CC(O)C2O (centres undefined) | . | . | . | . | 21.2 | . | . | .
Cc1ccccc1NC(=O)c1cnc2ccccn2c1=O | -0.3 | -2.7 | 10.4 | 2.0 | 4.1 | 3.4 | . | .
CC(=NNC(=O)c1cccnc1)c1ccccc1 | . | . | . | . | 12.1 | . | . | .
CN1CCN(CCC(=O)NN=C/C=C2\N(C)c3ccccc3C2(C)C)CC1 | . | . | . | . | 0.3 | . | . | .
O=[N+]([O-])c1cccc(/C=N/Nc2ccccn2)c1 | 0.2 | -0.2 | 21.3 | 0.4 | . | -0.7 | . | .
CN1C(=O)c2ccc(C(=O)NCc3ccc4c(c3)OCO4)cc2C1=O | 3.0 | -0.9 | 2.5 | -2.1 | -3.2 | -2.2 | . | .
Nn1c(SCc2ccccc2F)nnc1-c1ccccn1 | 42.2* | -0.8 | 9.2 | 1.3 | 5.9 | -1.6 | 81.2* | 70.7*
Cc1c2cnccc2c(C)c2c1oc1ccccc12 | 42.9* | -0.8 | 2.6 | . | . | . | 114.9* | 94.0*
CC(C)c1ccc(NC(=S)Nc2cccc3ccccc23)cc1 | 30.1* | -5.8 | 8.8 | 3.0 | 6.2 | -11.7 | 68.3* | 54.7*
CCC(C)C1NC(=O)c2cc([N+](=O)[O-])cc(I)c2SCC(C(N)=O)NC(=O)C(CCCCN)NC1=O (centres undefined) | . | . | . | . | 22.0 | . | . | .
OCCCCCNc1ncnc2ccccc12 | -3.1 | -3.2 | -0.8 | -0.7 | . | -2.1 | . | .
Cc1ccc2cc3c(nc2c1)N(c1ccccc1)CC3 | 47.2* | 0.3 | 6.2 | 2.0 | 17.2 | 6.1 | 4.9 | -5.0
C/C=C/C=C\C(=O)Nc1cccc(C2=NOC3(C2)C[C@@H](C(N)=O)N(C(=O)c2cc([N+](=O)[O-])cc([N+](=O)[O-])c2C)C3)c1 (some centres undefined) | -1.9 | -6.3 | -5.7 | 0.4 | . | -9.4 | . | .
O=C(O)c1ccccc1O | 46.4* | -0.4 | 12.1 | 2.2 | 19.4 | 8.7 | 7.2 | -2.6
Cc1cc(C)c2c(N=NN3CCCCC3)[nH]nc2n1 | 2.2 | -2.9 | 11.6 | -2.3 | -6.2 | -2.3 | . | .

Screening results deposited in PubChem by several laboratories.
